{"source": "the supplement of paper PMC8728848", "binders": {"B1": {"name": "ZG16p (Homo sapiens), O60844 (protein)", "chain": "ARSSSYSGEYGGGGGKRFSHSGNQLDGPITALRVRVNTYYIVGLQVRYGKVWSDYVGGRNGDLEEIFLHPGESVIQVSGKYKWYLKKLLFVTDKGRYLSFGKDSGTSFNAVPLHPNTVLRFISGRSGSLIDAIGLHWDVYPSSCSRC"}}, "assay_in_all_cases": "glycan array binding signal (z-score within array); higher = stronger binding", "details_in_all_cases": "glycan notation: IUPAC condensed, linker removed", "key": {"[1]": {"target": "3dGal(b1-3)[Fuc(a1-4)]Glc", "outline": "(§1)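 The binding signal is a Z-score computed within each array and averaged over linkers. Arrays of the same protein sequence at different concentrations or buffers were also averaged together. Data originate from 3228 arrays in the Consortium for Functional Glycomics database, kept only where the protein sequence was available.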"}, "[2]": {"target": "Fuc(a1-3)[3dGal(b1-4)]Glc", "outline": "as §1"}, "[3]": {"target": "Fuc(a1-3)[Gal(b1-4)]GlcNAc(b1-3)Gal(b1-4)Glc", "outline": "as §1"}, "[4]": {"target": "Fuc(a1-3)[Gal6S(b1-4)]GlcNAc(b1-3)Gal(b1-4)Glc", "outline": "as §1"}, "Gal(a1-6)Glc": {"target": "Gal(a1-6)Glc", "outline": "as §1"}, "Gal(b1-4)Glc": {"target": "Gal(b1-4)Glc", "outline": "as §1"}, "[5]": {"target": "Gal(b1-4)GlcNAc(b1-2)Man(a1-3)[Man(a1-6)]Man(b1-4)GlcNAc(b1-4)GlcNAc", "outline": "as §1"}, "[6]": {"target": "Gal(b1-4)GlcNAc(b1-3)[Fuc(a1-3)[Gal(b1-4)]GlcNAc(b1-6)]Gal(b1-4)Glc", "outline": "as §1"}, "Glc(a1-3)Glc": {"target": "Glc(a1-3)Glc", "outline": "as §1"}, "[7]": {"target": "Glc(a1-4)Glc(a1-4)Glc(a1-4)Glc(a1-4)Glc(a1-4)Glc(a1-4)Glc(a1-4)Glc", "outline": "as §1"}, "[8]": {"target": "Glc(a1-4)Glc(a1-4)Glc(a1-4)Glc(a1-4)Glc(a1-4)Glc(a1-4)Glc(a1-4)Glc(a1-4)Glc(a1-4)Glc", "outline": "as §1"}, "[9]": {"target": "Glc(a1-4)Glc(a1-4)Glc(a1-4)Glc(a1-4)Glc(a1-4)Glc(a1-4)Glc(a1-4)Glc(a1-4)Glc(a1-4)Glc(a1-4)Glc(a1-4)Glc", "outline": "as §1"}, "[10]": {"target": "Glc(a1-4)Glc(a1-4)Glc(a1-4)Glc(a1-4)Glc(a1-4)Glc(a1-4)Glc(a1-4)Glc(a1-4)Glc(a1-4)Glc(a1-4)Glc(a1-4)Glc(a1-4)Glc", "outline": "as §1"}, "Glc(a1-6)Glc(a1-6)Glc": {"target": "Glc(a1-6)Glc(a1-6)Glc", "outline": "as §1"}, "[11]": {"target": "Glc(b1-3)Glc(b1-3)Glc(b1-3)Glc", "outline": "as §1"}, "Glc(b1-6)Glc": {"target": "Glc(b1-6)Glc", "outline": "as §1"}, "GlcA(b1-3)Gal(b1-4)Glc": {"target": "GlcA(b1-3)Gal(b1-4)Glc", "outline": "as §1"}, "[12]": {"target": "GlcNAc(b1-2)[GlcNAc(b1-4)]Man(a1-3)[GlcNAc(b1-2)[GlcNAc(b1-4)][GlcNAc(b1-6)]Man(a1-6)][GlcNAc(b1-4)]Man(b1-4)GlcNAc(b1-4)GlcNAc", "outline": "as §1"}, "[13]": {"target": "GlcNAc(b1-3)[GlcNAc(b1-6)]Gal", "outline": "as §1"}, "[14]": {"target": "GlcNAc(b1-4)GlcNAc(b1-4)GlcNAc(b1-4)GlcNAc(b1-4)GlcNAc(b1-4)GlcNAc", "outline": "as §1"}, "[15]": {"target": "Kdn(a2-3)Gal(b1-3)GlcNAc(b1-3)Gal(b1-4)Glc", "outline": "as §1"}, "[16]": {"target": "Kdn(a2-3)Gal(b1-4)[Fuc(a1-3)]GlcNAc(b1-3)Gal", "outline": "as §1"}, "Man(a1-3)Man": {"target": "Man(a1-3)Man", "outline": "as §1"}, "Man(a1-3)Man(b1-4)GlcNAc": {"target": "Man(a1-3)Man(b1-4)GlcNAc", "outline": "as §1"}, "[17]": {"target": "Man(b1-4)Man(b1-4)Man(b1-4)Man(b1-4)Man(b1-4)Man", "outline": "as §1"}, "[18]": {"target": "Neu5Ac(a2-3)Gal(b1-3)GlcNAc(b1-3)[Fuc(a1-3)[Gal(b1-4)]GlcNAc(b1-6)]Gal(b1-4)Glc", "outline": "as §1"}, "Neu5Ac(a2-3)Gal(b1-4)Glc": {"target": "Neu5Ac(a2-3)Gal(b1-4)Glc", "outline": "as §1"}, "[19]": {"target": "Neu5Ac(a2-3)Gal(b1-4)[Fuc(a1-3)]GlcNAc(b1-6)Gal(b1-4)Glc", "outline": "as §1"}, "[20]": {"target": "Neu5Ac(a2-3)Gal6S(b1-4)[Fuc(a1-3)]GlcNAc(b1-3)Gal(b1-4)Glc", "outline": "as §1"}, "[21]": {"target": "Neu5Ac(a2-6)Gal(b1-3)GlcNAc(b1-3)[Fuc(a1-3)[Gal(b1-4)]GlcNAc(b1-6)]Gal(b1-4)Glc", "outline": "as §1"}, "[22]": {"target": "Neu5Ac(a2-8)Neu5Ac(a2-8)Neu5Ac(a2-3)Gal(b1-4)Glc", "outline": "as §1"}, "[23]": {"target": "Neu5Ac9Me(a2-3)Gal(b1-4)Glc", "outline": "as §1"}, "[24]": {"target": "Neu5Gc(a2-6)Gal(b1-4)GlcNAc(b1-2)Man(a1-3)[Neu5Gc(a2-6)Gal(b1-4)GlcNAc(b1-2)Man(a1-6)]Man(b1-4)GlcNAc(b1-4)GlcNAc", "outline": "as §1"}, "[25]": {"target": "Xyl(b1-2)[Man(a1-3)][Man(a1-6)]Man(b1-4)GlcNAc(b1-4)[Fuc(a1-3)]GlcNAc", "outline": "as §1"}}, "note": "Only a selection was taken, and the strongest signals are over-represented in it overall."}
{"binder": "B1", "values": [{"measurement": "glycan array binding signal (z-score)", "setting": "[1]", "result": -0.327}, {"measurement": "glycan array binding signal (z-score)", "setting": "[2]", "result": -0.025}, {"measurement": "glycan array binding signal (z-score)", "setting": "[3]", "result": -0.178}, {"measurement": "glycan array binding signal (z-score)", "setting": "[4]", "result": -0.328}, {"measurement": "glycan array binding signal (z-score)", "setting": "Gal(a1-6)Glc", "result": -0.272}, {"measurement": "glycan array binding signal (z-score)", "setting": "Gal(b1-4)Glc", "result": -0.133}, {"measurement": "glycan array binding signal (z-score)", "setting": "[5]", "result": -0.273}, {"measurement": "glycan array binding signal (z-score)", "setting": "[6]", "result": -0.328}, {"measurement": "glycan array binding signal (z-score)", "setting": "Glc(a1-3)Glc", "result": 2.88}, {"measurement": "glycan array binding signal (z-score)", "setting": "[7]", "result": 1.93}, {"measurement": "glycan array binding signal (z-score)", "setting": "[8]", "result": 1.95}, {"measurement": "glycan array binding signal (z-score)", "setting": "[9]", "result": 4.4}, {"measurement": "glycan array binding signal (z-score)", "setting": "[10]", "result": 2.82}, {"measurement": "glycan array binding signal (z-score)", "setting": "Glc(a1-6)Glc(a1-6)Glc", "result": 0.475}, {"measurement": "glycan array binding signal (z-score)", "setting": "[11]", "result": 0.797}, {"measurement": "glycan array binding signal (z-score)", "setting": "Glc(b1-6)Glc", "result": 2.7}, {"measurement": "glycan array binding signal (z-score)", "setting": "GlcA(b1-3)Gal(b1-4)Glc", "result": -0.328}, {"measurement": "glycan array binding signal (z-score)", "setting": "[12]", "result": -0.42}, {"measurement": "glycan array binding signal (z-score)", "setting": "[13]", "result": 0.435}, {"measurement": "glycan array binding signal (z-score)", "setting": "[14]", "result": -0.328}, {"measurement": "glycan array binding signal (z-score)", "setting": "[15]", "result": -0.328}, {"measurement": "glycan array binding signal (z-score)", "setting": "[16]", "result": -0.328}, {"measurement": "glycan array binding signal (z-score)", "setting": "Man(a1-3)Man", "result": 2.78}, {"measurement": "glycan array binding signal (z-score)", "setting": "Man(a1-3)Man(b1-4)GlcNAc", "result": 2.31}, {"measurement": "glycan array binding signal (z-score)", "setting": "[17]", "result": -0.328}, {"measurement": "glycan array binding signal (z-score)", "setting": "[18]", "result": -0.328}, {"measurement": "glycan array binding signal (z-score)", "setting": "Neu5Ac(a2-3)Gal(b1-4)Glc", "result": -0.276}, {"measurement": "glycan array binding signal (z-score)", "setting": "[19]", "result": -0.328}, {"measurement": "glycan array binding signal (z-score)", "setting": "[20]", "result": -0.328}, {"measurement": "glycan array binding signal (z-score)", "setting": "[21]", "result": -0.328}, {"measurement": "glycan array binding signal (z-score)", "setting": "[22]", "result": -0.328}, {"measurement": "glycan array binding signal (z-score)", "setting": "[23]", "result": -0.328}, {"measurement": "glycan array binding signal (z-score)", "setting": "[24]", "result": -0.282}, {"measurement": "glycan array binding signal (z-score)", "setting": "[25]", "result": -0.369}]}
